Reference: PubChem BioAssay (NCATS)
Values without a mark were called inactive. Results filed as inconclusive are left out. Where a call stands in place of a potency, no number is given. Calls of active or inactive are those of the source. Calls follow the shape of the dose curve; as a rule, active = well fitted curve in the direction sought with a large enough effect; inconclusive = small, poorly fitted or top-dose-only effect, or another doubt; inactive = no such curve, though single readings can be large; an effect the other way counts as inactive or inconclusive.

Assays:
[1] = system: Nanoluciferase (engineered Oplophorus gracilirostris luciferase); assay: Primary Nanoluciferase (NLuc) qHTS assay for identification of artifact compounds. (AID 1845222);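 also: NLuc secreted into diluted conditioned medium of S16 cells; series mostly up to about 54 µM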
Procedure, shortened: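 NLuc from S16 cell medium (1:55) plus test compounds, 15 min, room temperature. Luminescence after Nano-Glo (1:100) addition, 5 min.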

[2] = Primary redox qHTS assay for identification of artifact compounds. (AID 1845223)
Procedure, shortened: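 Redox-cycling detection via DTT (250 uM final) oxidation coupled to Amplex Red (25 uM)/HRP (250 mU/mL) in HBSS. 15 min preincubation plus 30 min after DTT, room temperature. Ex/Em 525/598 nm; 4-parameter Hill fit against DMSO and 10 uM DA3003.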

[3] = target: Cytochrome P450 3A4 (Homo sapiens) (UniProt P08684); assay: qHTS for inhibitors of CYP3A4 against the NCATS DSHEA and TCM libraries (AID 1919971);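 also: inhibition lowers luminescence from luciferin made by CYP3A4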
Procedure, shortened: (§1)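 Substances were tested against enzyme with a pro-luciferin substrate; minus-enzyme wells served as background. After NADPH-initiated oxidation (30-45 min, RT), light was generated with P450-Glo reagent.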

[4] = target: Cytochrome P450 2C9 (Homo sapiens) (UniProt P11712); assay: qHTS for inhibitors of CYP2C9 against the NCATS DSHEA and TCM libraries (AID 1919973);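 also: luminogenic pro-luciferin CYP2C9 substrate turned into luciferin with NADPH regeneration; series mostly up to about 34 µM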
Procedure, shortened: as §1

[5] = target: Cytochrome P450 2C19 (Homo sapiens) (UniProt P33261); assay: qHTS for inhibitors of CYP2C19 against the NCATS DSHEA and TCM libraries (AID 1919974);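 also: luminescence from luciferin released by CYP2C19 oxidation of a pro-luciferin substrate; potency is read from the fitted curve at half-maximal effect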
Procedure, shortened: as §1

[6] = KB-3-1 P-gp reporter qHTS against the NCATS DSHEA and TCM libraries (AID 1919975)
Procedure, shortened: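 Parental KB-3-1 cells, 500 cells/well, in DMEM with 10% FBS, exposed 72 h at 37 C to compounds in concentration-response. Viability read by CellTiter-Glo luminescence after 30 min at room temperature.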

[7] = KB-8-5-11 P-gp reporter qHTS against the NCATS DSHEA and TCM libraries (AID 1919977)
Procedure, shortened: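 P-gp-overexpressing KB-8-5-11 cells were screened in colchicine-free medium at 500 cells/well, as a titration series. Cells were exposed for 72 h at 37C. Viability was read by CellTiter-Glo luminescence after 30 min at room temperature.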

[8] = qHTS Counterscreen for compound interference against the NCATS DSHEA and TCM libraries (AID 1919978); conditions: firefly luciferase detection reagent interference, luminescence;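 also: compounds preincubated with 1 µM D-luciferin or buffer before detection reagent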
Procedure, shortened: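 Firefly luciferase detection reagent was added after compounds (19.5 nM–39.8 uM final) had been incubated 15 min at room temperature with 1 uM D-luciferin or with 100 mM phosphate buffer alone. Luminescence was read after 30 min at room temperature.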

[9] = target: Cytochrome P450 2D6 (Homo sapiens) (UniProt P10635); assay: qHTS for inhibitors of CYP2D6 against the NCATS DSHEA and TCM libraries (AID 1919972)
Procedure, shortened: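 qHTS, concentration–response format with most substances from 19.5 nM. CYP2D6 + pro-luciferin substrate, 15 min with compound, then 1x NADPH regen, 30–45 min RT dark. Glo detection 30 min, luminescence. Quinidine control.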

Chain of Cytochrome P450 2C19 (Homo sapiens) (P33261 whole entry, looked up): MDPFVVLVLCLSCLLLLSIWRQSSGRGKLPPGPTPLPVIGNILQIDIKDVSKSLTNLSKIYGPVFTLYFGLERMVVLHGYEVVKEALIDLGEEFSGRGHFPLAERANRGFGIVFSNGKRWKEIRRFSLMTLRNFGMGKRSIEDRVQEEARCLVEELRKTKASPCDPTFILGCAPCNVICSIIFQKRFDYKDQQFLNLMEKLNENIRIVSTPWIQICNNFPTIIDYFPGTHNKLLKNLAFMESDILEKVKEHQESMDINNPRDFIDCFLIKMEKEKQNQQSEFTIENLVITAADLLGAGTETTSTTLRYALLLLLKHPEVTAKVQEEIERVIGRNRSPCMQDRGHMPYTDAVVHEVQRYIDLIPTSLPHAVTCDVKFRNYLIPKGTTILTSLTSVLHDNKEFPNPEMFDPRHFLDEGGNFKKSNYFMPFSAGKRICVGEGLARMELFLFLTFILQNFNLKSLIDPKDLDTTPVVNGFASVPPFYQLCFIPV
Chain of Cytochrome P450 2C9 (Homo sapiens) (P11712 whole entry, looked up): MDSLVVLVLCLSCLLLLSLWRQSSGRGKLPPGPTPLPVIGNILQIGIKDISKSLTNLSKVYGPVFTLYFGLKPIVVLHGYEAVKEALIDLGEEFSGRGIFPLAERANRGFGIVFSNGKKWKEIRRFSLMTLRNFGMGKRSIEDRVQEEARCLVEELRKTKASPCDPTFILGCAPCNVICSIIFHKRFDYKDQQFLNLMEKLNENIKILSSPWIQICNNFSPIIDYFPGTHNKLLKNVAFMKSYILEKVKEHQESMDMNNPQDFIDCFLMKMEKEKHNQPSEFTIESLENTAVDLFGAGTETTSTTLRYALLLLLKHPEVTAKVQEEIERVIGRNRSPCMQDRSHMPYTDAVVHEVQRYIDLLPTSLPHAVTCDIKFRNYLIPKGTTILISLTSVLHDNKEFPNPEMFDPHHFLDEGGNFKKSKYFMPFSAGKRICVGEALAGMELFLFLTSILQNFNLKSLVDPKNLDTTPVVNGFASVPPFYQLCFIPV
Chain of Cytochrome P450 3A4 (Homo sapiens) (P08684 whole entry, looked up): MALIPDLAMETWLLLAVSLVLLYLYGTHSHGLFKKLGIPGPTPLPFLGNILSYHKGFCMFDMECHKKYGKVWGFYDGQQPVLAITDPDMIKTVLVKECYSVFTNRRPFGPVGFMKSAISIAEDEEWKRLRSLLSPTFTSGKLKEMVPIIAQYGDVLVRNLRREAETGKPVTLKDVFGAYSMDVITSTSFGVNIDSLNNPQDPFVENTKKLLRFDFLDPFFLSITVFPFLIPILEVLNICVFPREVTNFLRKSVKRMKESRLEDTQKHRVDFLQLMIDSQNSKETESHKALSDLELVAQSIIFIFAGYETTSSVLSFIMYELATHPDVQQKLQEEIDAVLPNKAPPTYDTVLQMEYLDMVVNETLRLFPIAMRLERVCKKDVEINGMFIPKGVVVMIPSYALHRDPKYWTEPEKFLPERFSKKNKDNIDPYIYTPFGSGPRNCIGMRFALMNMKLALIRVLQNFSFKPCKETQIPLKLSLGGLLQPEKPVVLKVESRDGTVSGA
Chain of Cytochrome P450 2D6 (Homo sapiens) (P10635 whole entry, looked up): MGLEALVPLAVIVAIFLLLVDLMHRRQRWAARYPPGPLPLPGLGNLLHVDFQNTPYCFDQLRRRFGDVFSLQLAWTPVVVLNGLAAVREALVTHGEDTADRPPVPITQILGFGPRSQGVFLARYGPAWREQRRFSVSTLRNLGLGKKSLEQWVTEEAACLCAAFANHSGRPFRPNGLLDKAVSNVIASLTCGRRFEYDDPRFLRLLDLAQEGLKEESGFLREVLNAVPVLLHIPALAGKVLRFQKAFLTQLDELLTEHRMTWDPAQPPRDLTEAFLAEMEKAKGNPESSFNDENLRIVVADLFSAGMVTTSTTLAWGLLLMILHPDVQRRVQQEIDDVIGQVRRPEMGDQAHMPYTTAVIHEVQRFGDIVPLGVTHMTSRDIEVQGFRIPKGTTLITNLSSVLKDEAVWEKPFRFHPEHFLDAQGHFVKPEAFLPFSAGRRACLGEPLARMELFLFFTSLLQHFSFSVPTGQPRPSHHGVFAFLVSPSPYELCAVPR

In the case of `CN1C(=O)c2ccccc2NC(=O)C1Cc1ccccc1` (stereo not drawn), the outcome [1] is reported as “inactive” and the outcome [2] is reported as “inactive”.
With `CN1C(=O)N(c2ccc(C#N)c(C(F)(F)F)c2)C(=O)[C@]1(CO)c1ccccc1` the outcome [1] was “inactive” and the outcome [2] was “inactive”.
With `CC1=CC2/C=C(\C)CCC(O)C3OC(C)(C)OC3CC(=O)OC23C(=O)NC(CC(C)C)C3C1C` (stereo not drawn) the outcome [1] was “inactive” and the outcome [2] was “inactive”.
For `C=C(C)[C@H]1O[C@H]2CC[C@@]3(C)[C@@](O)(CC[C@H]4[C@@H]5OC(C)(C)[C@H]6C[C@@H]7C(=C)Cc8c(Cl)cc9[nH]c(c5c9c8[C@@]76O)[C@@]43C)[C@]23O[C@@H]3[C@H]1O`, the outcome [1] was “inactive” and the outcome [2] was “inactive”.
With `CC12CCC3C(CCC4(O)CC(O)CCC34C=O)C1(O)CCC2C1=CC(=O)OC1` (stereo not drawn) the outcome [1] was “inactive” and the outcome [2] was “inactive”.
In the case of `CCN1CC2(COC)C3[C@@H](OC)C4C1C3(C1C[C@]3(O)[C@H](OC(=O)c5ccccc5)C1[C@]4(OC(C)=O)[C@@H](O)[C@@H]3OC)[C@H](OC)C[C@H]2O` (stereo partly drawn), the outcome [1] is reported as “inactive” and the outcome [2] is reported as “inactive”.
In the case of `C=CC(C)(C)c1[nH]c2cccc3c2c1C[C@@H]1[C@@H]3[C@@H](OC(C)=O)[C@H](C)CN1C`, the outcome [1] is reported as “inactive” and the outcome [2] is reported as “inactive”.
With `CC[C@H]1CN2CC[C@H]1C[C@H]2[C@H](O)c1ccnc2ccc(OC)cc12` the outcome [1] was “inactive” and the outcome [2] was “inactive”.
For `COC1=CC(=O)O[C@@H](CCc2ccccc2)C1`, the outcome [1] was “inactive” and the outcome [2] was “inactive”.
With `CN[C@H]1[C@H](O)[C@H](O[C@@H]2[C@@H](O)[C@H](O[C@H]3O[C@H]([C@H](C)O)[C@@H](O)[C@H](O)[C@H]3N)[C@@H](N)C[C@H]2N)OC[C@@]1(C)O` the outcome [1] was “inactive” and the outcome [2] was “inactive”.
In the case of `COC1=CC(=O)O[C@@H](/C=C/c2ccccc2)C1`, the outcome [1] is reported as “inactive”, the outcome [2] is reported as “inactive” and the outcome [3] is reported as “inactive”. The outcome [4] was “inactive”, the Potency [5] was 14.1 µM (active) and the outcome [6] was “inactive”. For the same compound, the outcome [7] was “inactive” and the max response [8] was -0.203%.
For `C[C@H]1O[C@@H](O[C@H]2C[C@@H](O)[C@]3(CO)C4C(CC[C@]3(O)C2)[C@@]2(O)CC[C@H](C3=CC(=O)OC3)[C@@]2(C)C[C@H]4O)[C@@H](O)[C@@H](O)[C@H]1O` (stereo partly drawn), the outcome [1] was “inactive” and the outcome [2] was “inactive”.
In the case of `C=C(CO)C(=O)O[C@H]1C/C(C)=C/CC/C(CO)=C/[C@H]2OC(=O)C(=C)[C@H]12`, the outcome [1] is reported as “inactive” and the outcome [2] is reported as “inactive”.
For `Cc1cn(C[C@H](N)C(=O)O)c(=O)n(Cc2cc(-c3ccccc3)sc2C(=O)O)c1=O`, the outcome [1] was “inactive” and the outcome [2] was “inactive”.
In the case of `Cc1cccc(NC(=O)N[C@@H]2N=C(c3ccccc3)c3ccccc3N(C)C2=O)c1`, the outcome [2] is reported as “inactive”.
In the case of `COc1c(C(C)C)cc2c(c1O)[C@@]1(C(=O)O)CCCC(C)(C)C1CC2` (stereo partly drawn), the outcome [2] is reported as “inactive”.
For `CCCN1CCO[C@H]2c3cc(O)ccc3OC[C@@H]21`, the outcome [1] was “inactive” and the outcome [2] was “inactive”.
For `CC(N)Cc1c[nH]c2ccccc12` (stereo not drawn), the outcome [1] was “inactive” and the outcome [2] was “inactive”.
In the case of `CCc1[nH]c2ccc(OC)cc2c1CCN(C)C`, the outcome [1] is reported as “inactive” and the outcome [2] is reported as “inactive”.
For `O=Cc1ccco1`, the outcome [9] was “inactive”, the Potency [5] was 6.31 µM (active) and the outcome [6] was “inactive”. The outcome [7] was “inactive” and the max response [8] was -3.87%.
For `COc1ccccc1CN[C@H]1C2CCN(CC2)[C@H]1C(c1ccccc1)c1ccccc1`, the outcome [1] was “inactive” and the outcome [2] was “inactive”.
For `COC(=O)[C@@]12C(=O)C(C)C(=O)[C@]1(C)C(C)=C[C@H]1[C@]3(C=O)CC[C@H](OC(C)=O)C(C)(C)[C@H]3CC[C@@]12C` (stereo partly drawn), the outcome [1] was “inactive” and the outcome [2] was “inactive”.
For `CC(=O)OC1CC(O)C(C)(C)C2CC(OC(C)=O)C3(C)C(CCC4(C)C(c5ccoc5)C(=O)C5OC543)C12C` (stereo not drawn), the outcome [1] was “inactive” and the outcome [2] was “inactive”.
